# Compound activity from PubChem BioAssay.
# The list is not random: actives were taken first. Their share in the collection is about 6.6%.
# MPTP inh: permeability transition pore inhibition. AID 602449. isolated mouse mitochondria, Ca2+ swelling absorbance, 30 min. inhibition, % at 10 µM. actives 1.4% (n = 360,000);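 active = inhibition of 50% or more, scaled per plate between neutral and stimulator controls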
# NR3A LBD binder: modulates the human NR3A ligand-binding domain | actives 2.5% (n = 340,000) | NR3A LBD differential scanning fluorimetry, Tm shift; 0% = protein alone, 100% = glycine-bound protein | Tm shift relative to glycine control, % at 25 µM | AID 1259313;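 active = melting temperature shift of at least 10% of the positive control shift, at one fixed dose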
# CSC inhib: cancer stem cell inhibition | cancer stem cell-like cells viability, luminescence | AID 2717 | inhibition, % at 7.5 µM | actives 1.1% (n = 300,000); in the data active = inhibition above about 75%; tested in HMLE shEcad cells
# Mdm2 MdmX PPI: human Mdm2/MdmX binding inhibition | O15151+Q00987 | SaOS-2 split-luciferase Mdm2/MdmX complementation, luminescence | inhibition, % at 8 µM | actives 3% (n = 330,000) | AID 485346;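 active = inhibition of at least 50% at 8 µM in the primary screen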
# Target sequence (O15151 whole entry, looked up): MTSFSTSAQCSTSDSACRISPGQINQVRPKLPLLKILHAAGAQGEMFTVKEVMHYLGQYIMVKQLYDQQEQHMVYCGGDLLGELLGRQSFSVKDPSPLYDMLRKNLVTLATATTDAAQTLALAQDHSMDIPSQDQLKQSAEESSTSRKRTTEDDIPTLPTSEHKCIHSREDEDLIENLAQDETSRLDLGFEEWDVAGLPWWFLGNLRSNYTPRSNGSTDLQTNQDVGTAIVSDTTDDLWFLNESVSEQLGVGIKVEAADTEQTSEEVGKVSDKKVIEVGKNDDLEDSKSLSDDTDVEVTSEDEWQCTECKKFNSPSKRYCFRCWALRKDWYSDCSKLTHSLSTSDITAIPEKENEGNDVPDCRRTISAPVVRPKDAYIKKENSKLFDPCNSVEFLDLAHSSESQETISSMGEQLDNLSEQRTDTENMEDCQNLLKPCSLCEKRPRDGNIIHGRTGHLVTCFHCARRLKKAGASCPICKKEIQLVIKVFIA
# Target sequence (Q00987 whole entry, looked up): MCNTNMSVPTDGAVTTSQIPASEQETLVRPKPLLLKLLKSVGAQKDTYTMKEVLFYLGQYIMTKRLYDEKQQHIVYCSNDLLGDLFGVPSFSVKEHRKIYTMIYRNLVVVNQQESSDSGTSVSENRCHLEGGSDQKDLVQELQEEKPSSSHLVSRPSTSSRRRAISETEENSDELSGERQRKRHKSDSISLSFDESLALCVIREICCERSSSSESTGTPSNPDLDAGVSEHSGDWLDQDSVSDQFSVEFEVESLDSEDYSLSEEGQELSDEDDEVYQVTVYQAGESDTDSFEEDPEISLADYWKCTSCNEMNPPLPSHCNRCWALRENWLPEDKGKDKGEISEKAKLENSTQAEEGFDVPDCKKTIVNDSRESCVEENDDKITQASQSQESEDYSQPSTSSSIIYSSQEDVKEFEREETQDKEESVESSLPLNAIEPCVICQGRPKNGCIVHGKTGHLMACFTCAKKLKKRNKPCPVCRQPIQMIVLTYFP
# Gli-Sufu antag: Gli-Sufu pathway antagonism; actives 0.74% (n = 340,000); Sufu-KO-LIGHT fibroblasts, Gli luciferase reporter luminescence; AID 588413; inhibition, % at 5 µM;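 active = inhibition above about 55%, limit read from the data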
# Beta apoptosis: beta cell apoptosis inhibition; actives 0.8% (n = 300,000); INS-1E cytokine-induced death, ATP luminescence, 48 h; percent of positive-control rescue, neutral wells zero; AID 435005; protection from apoptosis, % (concentration not given with the values);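 active = Every replicate reaches about 75%, or at least half do and their mean reaches it too, limit read from the data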;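 note: higher means more ATP so stronger rescue from cytokine killing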
# Mdm2-MdmX conf: confirmation of human Mdm2/MdmX interaction inhibitors | Mdm2-MdmX binding, luminescent assay | inhibition, % at 8 µM | actives 55% (n = 10,000) | shares compounds with Mdm2 MdmX PPI | AID 489028; in the data active = inhibition above about 40%
# FLuc counter: counter-screen for Mdm2/MdmX inhibitors: full-length luciferase; shares compounds with Mdm2 MdmX PPI; actives 77% (n = 6,200); AID 504607; SaOS-2 full-length luciferase counterscreen, luminescence; inhibition, % at 8 µM;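 active = mean inhibition at 8 µM reaching about 37%, which flags the compound as non-specific, limit read from the data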;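 note: p53-null SaOS-2 cells with luciferase driven by a doxycycline-inducible promoter; compound on cells about two nights before reading with doxycycline added after day one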
# Hits are given with their value; n = inactive; u = inconclusive; x = no result given.
SMILES,MPTP inh,NR3A LBD binder,CSC inhib,Mdm2 MdmX PPI,Gli-Sufu antag,Beta apoptosis,Mdm2-MdmX conf,FLuc counter
O=C(NC1CCN(S(=O)(=O)c2ccc(Cl)c(F)c2)CC1)c1cccnc1,n,n,x,n,n,n,x,x
O=C(O)c1ccc2c(c1)C(=O)N(NC(=O)c1ccccc1)C2=O,n,n,n,n,n,n,x,x
CCOc1cccc(OCCOc2ccc(C(=O)c3ccccc3)cc2)c1,n,n,n,n,n,n,x,x
Cn1c2ccccc2c(=O)c2cc(C#CC3(O)CCCCC3)ccc21,n,n,n,69,n,n,53,169
CC(C)c1ccc(/C=N/NC(=O)CN(c2cccc(Cl)c2Cl)S(C)(=O)=O)cc1,n,n,x,60.9,n,n,n,x
Cc1cc(F)ccc1NC(=O)c1ccc(NS(=O)(=O)c2cc(C(C)(C)C)ccc2C)cc1,n,n,n,n,n,n,x,x
Cn1cncc1C#Cc1c(-c2ccc(S(C)(=O)=O)cc2)sc2ccccc12,n,n,x,65,n,x,n,x
Cc1ccc(Cn2ccc(NC(=O)c3cc(-c4cccc(Cl)c4)on3)n2)cc1,n,n,n,55,n,n,n,x
O=C(O)c1cccc(COc2ccc(CO)cc2Cl)c1,n,n,n,90,n,n,88,n
CCC(=O)NC(c1cc(Cl)c2cccnc2c1O)C1CC1 (stereo not given),n,n,n,53,n,103,47,n
COc1ccc([N+](=O)[O-])cc1NCC(=O)Nc1cc(S(=O)(=O)N2CCCCC2)ccc1C,n,n,n,n,n,n,x,x
Cc1ccc(Cn2ccsc2=NC(=O)COC(=O)c2ccc(NC(=O)CC#N)cc2)cc1,n,n,x,n,n,n,x,x
COc1cccc(NC(=O)N(C)C[C@H]2Oc3ncc(Br)cc3C(=O)N([C@H](C)CO)C[C@H]2C)c1,n,x,x,x,x,x,x,x
O=C(c1ccco1)N1CCCC(N2CCN(c3cccc(C(F)(F)F)c3)CC2)C1 (stereo not given),n,n,n,n,n,n,x,x
CSc1c(CC(=O)Nc2ccccc2Cl)n(Cc2ccccc2)c2ccccc12,n,n,n,58,n,n,n,x
CC(C)N(C(=O)[C@H]1C[C@H](CC(=O)NCc2cccc(C(F)(F)F)c2)C(=O)N2CCc3c([nH]c4cc(-c5ccco5)ccc34)[C@]12C)C(C)C,n,n,x,76.5,n,x,n,x
Oc1ccc(/C=N/N(c2ccccc2)c2ccccc2)c(O)c1O,n,x,n,n,x,n,x,x
Cc1c(/C=N/NC(=O)c2cccs2)c2ccccc2n1Cc1ccccc1Cl,n,n,n,71.5,n,n,64.8,89.6
COc1cc(C2c3cc4c(cc3C(O)C3COCC23)OCO4)cc(OC)c1OC (stereo not given),n,n,x,x,n,x,x,x
CCOC(=O)/C=C/S(=O)(=O)c1ccc(NC(C)=O)cc1,n,n,n,68,n,n,53,n
COc1cc(NC(=O)COC(=O)Cn2cnc3c2c(=O)n(C)c(=O)n3C)cc(OC)c1,n,n,x,n,n,x,x,x
Cc1cccc(NC(=O)C2=C(O)c3ccccc3N(C)S2(=O)=O)c1,n,n,n,n,n,n,x,x
Cc1ccc(S(=O)(=O)CCC(=O)Nc2nc(-c3ccccn3)cs2)cc1,n,n,n,67,n,n,n,x
CC1(C(=O)NS(=O)(=O)c2ccc(Cl)cc2)CCN1C(=O)c1ccc(C2CCCCC2)cc1 (stereo not given),n,x,x,x,x,x,x,x
O=C(CCS(=O)(=O)c1ccccc1)Nc1nc(-c2ccc(F)cc2)cs1,n,n,u,60,n,n,43,53
SMILES,MPTP inh,NR3A LBD binder,CSC inhib,Mdm2 MdmX PPI,Gli-Sufu antag,Beta apoptosis,Mdm2-MdmX conf,FLuc counter
O=C(c1cc(-c2ccccc2)nc2ccccc12)N1CCCC1,n,n,n,n,n,n,x,x
COc1ccc2c(c1)c1nc3ccccc3nc1n2CC(=O)OC(C)C,n,n,n,58,n,n,n,x
COC(=O)c1ccccc1NC(=O)c1ccc(-c2ccc(Br)cc2)o1,n,n,n,58,n,n,62,152
CSc1nc2ccc3nc(NC(=O)c4ccc(C)cc4)sc3c2s1,n,n,n,61.3,n,n,n,x
CCCCCc1ccc(OCCC[n+]2ccccc2)c(CCCCC)c1,n,n,n,89,83,113,76,n
CCc1ccc(OCCOCC(O)CNC(C)CC)cc1 (stereo not given),n,n,n,n,n,n,x,x
O=Cc1cc2ccccc2nc1SCc1ccc(Cl)cc1,n,n,88,81,n,n,59,84
COc1ccccc1Cc1nc(-c2ccncc2)no1,n,n,n,n,n,n,x,x
CCOC(=O)CSc1nc2sc(C)c(C)c2c(=O)n1N,n,n,n,n,n,n,x,x
O=c1cc(-c2ccc(O)c(O)c2)oc2ccc3ccccc3c12,n,25,x,55,n,x,74,131
COc1ccc(CCC(=O)Nc2cc3c4c(c2)CCC(=O)N4CCC3)cc1,n,n,n,n,n,n,x,x
O=C(NCc1cccnc1)/C(=C/c1ccc(-c2cccc(Cl)c2)o1)S(=O)(=O)c1ccccc1,n,n,100,99,n,112,100,51
CCOC(=O)c1c(C)[nH]c(C(=O)OCc2ccccc2F)c1C,n,n,n,n,n,n,x,x
CN(Cc1ccccc1F)C(=O)CN1C(=O)NC2(CCc3ccccc32)C1=O (stereo not given),n,n,x,n,n,x,x,x
COC(=O)c1c(NC(=O)c2ccco2)sc2c1CC(C)(C)NC2(C)C,n,n,n,n,n,n,x,x
CCCOc1c(OC)cccc1C1CC(=O)Nc2cc3c(cc21)OCO3 (stereo not given),n,n,n,54.6,n,x,51.4,68.2
COc1ccc(C(NC(C)=O)c2cc(Cl)c3cccnc3c2O)cc1 (stereo not given),n,n,107,76,n,95,71,n
COc1cccc(NC(=O)CSc2nc3ccccc3nc2N2CCCC2)c1,n,n,n,64,n,n,n,x
O=C(COC(=O)c1ccccc1[N+](=O)[O-])Nc1cccnc1Cl,n,n,n,n,n,n,x,x
C[C@@H]1CC[C@H](O)/C=C/C(=O)O[C@H](C)CC[C@H](O)/C=C/C(=O)O1,n,n,n,n,n,x,x,x
C=CCNc1ncnc2c1[nH]c1ccccc12,n,n,n,n,n,n,x,x
COc1ccccc1NC(=O)c1oc2ccccc2c1NC(=O)c1cc(OC)c(OC)c(OC)c1,n,n,n,70,n,n,62,54
Cc1cc(/C=N/Nc2nc(N)ncc2[N+](=O)[O-])c(C)n1-c1ccccc1F,x,x,n,73.7,x,n,84.2,49.6
Cc1cc(NC(=O)C(C)SCC(=O)Nc2ccc(Br)cc2Br)no1 (stereo not given),n,n,n,n,n,x,x,x
Cc1ccc(Cn2c(=N)n(CC(=O)c3ccc([N+](=O)[O-])cc3)c3ccccc32)cc1,n,n,n,98,n,n,n,x
